Assay outcomes from PubChem.
In the library only some 0.9% were active in any assay of this set; here they are far more common.
BLM inh: blocks DNA unwinding by human BLM helicase. P54132. recombinant BLM DNA unwinding, fluorescence dequenching. Potency, µM (doses to about 56.1 µM), without a hit: at the highest dose activity change, negative = inhibition, actives largely listed as inhibitors. 350,000 tested, 0.2% active;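 also: plate controls were vehicle for no effect and no enzyme for full effect; nearly all actives have a fitted effect of over 35% in size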
RECQ1 inh-1: RECQ1 (human) helicase inhibition | P46063 | RECQ1 DNA unwinding, red fluorescence kinetic read | Potency, µM (top dose mostly 57.3 µM), for the others: top-dose activity, negative = inhibition, usual class: inhibitors | 240,000 tested, 0.54% active | AID 2549;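 also: plate controls were vehicle for no effect and no enzyme for full effect; nearly all actives have a fitted effect of over 30% in size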
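50 nM RECQ1T1 preincubated 15 min with compound in Tris pH 8.0 buffer with MgCl2, DTT, Tween-20 and 2.5 ug/ml poly(dI-dC); started with 200 nM TAMRA/BHQ-2 forked duplex and 2 mM ATP. Unwinding read as fluorescence (525/598 nm), two reads 2 h apart.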
TDP1 block: inhibitors of human tyrosyl-DNA phosphodiesterase TDP1 | 350,000 tested, 0.28% active | Potency, µM (highest dose often 130 µM), for inactives: at the top dose activity change, negative = inhibition, usual class: inhibitors | recombinant TDP1, AlphaScreen DNA substrate cleavage | AID 485290 | Q9NUW8; also: nearly all actives have a fitted effect of over 40% in size
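Steps: enzyme plus compound, 15 min RT; add biotin/phosphotyrosine-FITC oligonucleotide (15 nM final), react 5 min; add donor/acceptor beads (10 ug/ml final), 10 min; read AlphaScreen. Tdp1 at 1 nM final.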
APE1 inh: APE1 (human) endonuclease inhibition; P27695; recombinant APE1, TAMRA/BHQ-2 abasic DNA cleavage fluorescence; Potency, µM (top dose mostly 65.8 µM), for the others: top-dose activity change, negative = inhibition, hits mostly inhibitors; 350,000 tested, 0.35% active;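 also: plate controls were vehicle for no effect and reference inhibitor for full effect; nearly all actives have a fitted effect of over 55% in size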
Target sequence (P27695 whole entry, looked up): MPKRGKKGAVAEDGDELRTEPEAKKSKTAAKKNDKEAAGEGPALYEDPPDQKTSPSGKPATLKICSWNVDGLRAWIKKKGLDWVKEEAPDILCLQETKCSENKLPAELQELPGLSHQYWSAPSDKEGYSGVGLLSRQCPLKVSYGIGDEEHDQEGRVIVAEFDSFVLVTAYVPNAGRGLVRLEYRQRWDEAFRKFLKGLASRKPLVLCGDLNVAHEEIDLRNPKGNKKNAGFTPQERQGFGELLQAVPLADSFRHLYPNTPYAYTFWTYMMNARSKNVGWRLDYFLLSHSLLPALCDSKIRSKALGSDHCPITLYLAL
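Activity was derived from the fluorescence gain between first and third kinetic reads (60 s intervals, ex 525/em 598 nm) after 50 nM THF-abasic TAMRA/BHQ-2 duplex was added to 0.75 nM APE1 preincubated 15 min with compound.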
GCN5L2 inh: GCN5L2 (KAT2A) acetyltransferase inhibition. 390,000 tested, 0.21% active. Q92830. GCN5L2 HAT assay, ThioGlo1 CoA-SH fluorescence. Potency, µM (titrated, usually from 58.9 µM), for the others: at the top dose activity change, negative = inhibition, most hits filed as inhibitors
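qHTS, 1536-well. 20nM enzyme, pH 7.5 HEPES/EDTA/Tween-20 buffer; 15 min compound preinc., RT. Start: 75uM H3(1-25), 70uM AcCoA, 50uM ThioGlo1. Read Ex340/Em540 at t=0 (autofluorescence flag) and t=20 min.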
Lamin A splicing: modulators of lamin A splicing. Potency, µM (doses to about 46.1 µM), inactives show top-dose ratio change, negative = inhibition, hits mostly inhibitors. 200,000 tested, 0.01% active. AID 1487. HeLa LMNA splicing GFP/RFP minigene ratio, 48 h; active = well fitted inhibition curve with a large enough effect in the signal ratio, with a control signal flat, not every such curve was filed as active; inconclusive = small, poorly fitted or top-dose-only effect, or effect the other way, or a change in a side signal; the % refers to the signal ratio
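Read-out is the ratio of GFP to DsRed2 object intensity, acquired by 488 nm laser-scanning cytometry on HeLa lamin A-EGFP minigene reporter cells. Compound incubation 48 hrs at 37 °C in Opti-MEM with 2% FBS; DMSO 0.5% final.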
RECQ1 conf: confirmation of human RECQ1 helicase inhibitors; RECQ1 helicase DNA unwinding, fluorescence; 610 tested, 28% active; shares compounds with RECQ1 inh-1; Potency, µM (top dose mostly 229 µM), inactives show at the highest dose activity change, negative = inhibition, actives largely listed as inhibitors; also: nearly all actives have a fitted effect of over 45% in size
ADP FP counter: ADP displacement flagged in RECQ1 inhibitor counter-screen | shares compounds with RECQ1 inh-1 | ADP fluorescence polarization displacement counterscreen | Potency, µM (titrated, usually from 228 µM), without a hit: top-dose activity change, negative = inhibition, actives largely listed as inhibitors | 530 tested, 27% active | AID 2711; also: nearly all actives have a fitted effect of over 45% in size
RECQ1 inh-2: RECQ1 helicase inhibition confirmed, round 2; shares compounds with RECQ1 inh-1; AID 504841; recombinant RECQ1 DNA unwinding, red fluorescence; Potency, µM (titrated, usually from 119 µM), for inactives: at the highest dose activity, negative = inhibition, most hits filed as inhibitors; 1,100 tested, 15% active; also: nearly all actives have a fitted effect of over 50% in size
Numbers without * were called inactive; [ ] = remark or other dose. Unless noted, calls follow the shape of the dose curve; as a rule, active = well fitted curve in the direction sought with a large enough effect; inconclusive = small, poorly fitted or top-dose-only effect, or another doubt; inactive = no such curve, though single readings can be large; an effect the other way counts as inactive or inconclusive. Unless noted, % is scaled to controls: 0 for no effect and ±100 for the full control effect; potency is read from the fitted curve at half-maximal effect.

`CCc1cc2c(=O)c(-c3nc4ccccc4[nH]3)coc2c(CN2CCCCC2C)c1O` (configuration not stated) gave BLM inh -15%, RECQ1 inh-1 inconclusive, TDP1 block 5%, APE1 inh 0% and GCN5L2 inh -11%.
Cc1ccnc(NS(=O)(=O)c2ccc(NC(=O)Cc3ccc(F)cc3)cc2)n1 was read as BLM inh 1%, APE1 inh -6% and GCN5L2 inh -12%.
For CCOC(=O)C1CCN(C(=O)Nc2ccc3nc(-c4ccco4)c(-c4ccco4)nc3c2)CC1 the results were BLM inh 4.5µM*, RECQ1 inh-1 10µM*, TDP1 block 35µM*, APE1 inh 7.9µM*, GCN5L2 inh inconclusive, Lamin A splicing -5% and RECQ1 inh-2 inconclusive.
`O=C(O)c1ccc(NC(=O)C2CC=CCC2C(=O)O)cc1` (configuration not stated) gave BLM inh 4%, RECQ1 inh-1 inactive, APE1 inh inconclusive, GCN5L2 inh -4% and Lamin A splicing -4%.
O=C1CCCC2=C1C1(CCSC1)N=C(Nc1nc3ccccc3o1)N2 (configuration not stated) was read as TDP1 block 0%.
`COC(=O)C1=C(C)N(C)C(=S)N(C)C1c1cccc(Br)c1` (configuration not stated) gave BLM inh -9%, RECQ1 inh-1 inconclusive, TDP1 block -5%, APE1 inh -3%, GCN5L2 inh -17%, Lamin A splicing inconclusive and RECQ1 inh-2 -15%.
COc1cccc(-c2ccc3ncnc(NCc4ccc(OC)cc4OC)c3c2)c1 was read as BLM inh 3%, RECQ1 inh-1 -8%, APE1 inh -3%, GCN5L2 inh -18% and Lamin A splicing inconclusive.
Screening CCn1c(=O)c(C(=O)NNS(=O)(=O)c2ccc(Br)cc2)c(O)c2ccccc21 returned BLM inh -15%, RECQ1 inh-1 inconclusive, TDP1 block 8%, APE1 inh 8%, GCN5L2 inh -10%, Lamin A splicing -6%[46 µM] and RECQ1 inh-2 inconclusive.
`Cc1cc(=O)oc2c(CN3CCC(C)CC3)c(O)c(Cl)cc12` gave BLM inh -17%, RECQ1 inh-1 28µM*, TDP1 block inconclusive, APE1 inh inconclusive, GCN5L2 inh inconclusive, Lamin A splicing 6% and RECQ1 inh-2 inconclusive.
`CCC(C)C(NC(=O)OC(C)(C)C)C(=O)NC1COC2CC(n3cc(C)c(=O)[nH]c3=O)OC12` (configuration not stated) gave BLM inh 0%, RECQ1 inh-1 inactive, TDP1 block 6% and APE1 inh 3%.
Screening O=C(O)c1ccc2c(c1)C(=O)N(c1cccc(C(=O)/C=C/c3ccccc3)c1)C2=O returned BLM inh -11%, RECQ1 inh-1 6.3µM*, TDP1 block -1%, APE1 inh 23%, GCN5L2 inh 0%, Lamin A splicing inconclusive, RECQ1 conf inconclusive, ADP FP counter 3%[91.9 µM] and RECQ1 inh-2 inconclusive.
Screening COc1ccc(-c2nn(-c3ccccc3)cc2/C=C/C(=O)O)cc1[N+](=O)[O-] returned BLM inh 10%, RECQ1 inh-1 inconclusive, TDP1 block 8%, APE1 inh -9%, GCN5L2 inh -8% and RECQ1 inh-2 -5%.
CC1CN(S(=O)(=O)c2ccc(C(=O)Nc3ccc(S(=O)(=O)Nc4nccs4)cc3)cc2)CC(C)O1 (configuration not stated) was read as BLM inh -3%, RECQ1 inh-1 7%, TDP1 block 4%, APE1 inh -11%, GCN5L2 inh 2%, Lamin A splicing -11%, RECQ1 conf -4% and ADP FP counter 7%.
Screening Cc1noc(NS(=O)(=O)c2ccc(N/C=C\C(=O)c3ccc(Br)cc3)cc2)c1C returned BLM inh -11%, RECQ1 inh-1 inconclusive, TDP1 block 10%, APE1 inh -1%, GCN5L2 inh -23%, Lamin A splicing inconclusive and RECQ1 inh-2 -22%.
`N#CC1=C2SCN(Cc3ccco3)CN2C(=O)CC1c1cccc2ccccc12` (configuration not stated) gave BLM inh inconclusive, RECQ1 inh-1 inconclusive, TDP1 block 11%, APE1 inh 13%, GCN5L2 inh -26%, Lamin A splicing 10% and RECQ1 inh-2 -10%.
Screening COCCn1c(C)cc(C(=O)COC(=O)c2ccc(NC(=O)CC#N)cc2)c1C returned BLM inh -16%, RECQ1 inh-1 32µM*, TDP1 block 0%, APE1 inh 8%, GCN5L2 inh -28%, Lamin A splicing 7% and RECQ1 inh-2 -11%.
For CC1CCN(CCCn2c(=S)[nH]c3c(sc4ccc([N+](=O)[O-])cc43)c2=O)CC1 the results were BLM inh -1%, RECQ1 inh-1 inconclusive, TDP1 block 0%, APE1 inh 17%, GCN5L2 inh 1% and RECQ1 inh-2 inconclusive.
Screening CCC(=O)N1CCCc2cc(S(=O)(=O)NCc3cccs3)ccc21 returned BLM inh -1%, RECQ1 inh-1 -1%, TDP1 block 3%, APE1 inh -1%, GCN5L2 inh 3% and Lamin A splicing -13%.
`CC(/C=N/n1c(-c2ccc(Cl)cc2)n[nH]c1=S)=C\c1ccco1` gave BLM inh -15%, RECQ1 inh-1 -2%, TDP1 block 5%, APE1 inh 12%, GCN5L2 inh -16% and Lamin A splicing inconclusive.
CCOc1c(OC(C)=O)ccc(/C=C/c2ccc3cccc(OC(C)=O)c3n2)c1[N+](=O)[O-] was read as BLM inh -14%, RECQ1 inh-1 32µM*, TDP1 block 12%, APE1 inh -5%, GCN5L2 inh -4%, Lamin A splicing -3% and RECQ1 inh-2 -11%.
